Measured values from PubChem BioAssay (NCATS).
Results filed as inconclusive are left out. Where a call stands in place of a potency, no number is given. Active and inactive are the calls of the source. The call rests on the fitted dose curve; in most records, active means well fitted cell-killing curve with a large enough effect; inconclusive means small, poorly fitted or top-dose-only effect; inactive means flat fitted curve, though single readings scatter.

Assay: Cell Viability - LYMP2-022 (AID 987); further: nearly all actives have a fitted effect of over 55% in size
Conditions: LYMP2-022 lymphoblastoid cell viability; series mostly up to 92.2 µM
Text: NIH Chemical Genomics Center [NCGC]
NIH Molecular Libraries Screening Centers Network [MLSCN]
National Institutes of Environmental Health Sciences [NIEHS]
National Toxicology Program [NTP]
We have developed a 1536-well cell-based assay for quantitative high throughput screening (qHTS) against a number of cell lines to determine in vitro cytotoxicity of small molecules. This particular assay uses a human lymphoblastoid cell line (LYMP2-022) purchased from Coriell Institute for Medical Research.
NCGC Assay Protocol Summary:
The CellTiter-Glo luminescent cell viability assay (Promega) is a homogeneous method to measure the number of viable cells in culture. The end point readout of this assay is based on quantitation of intracellular ATP, an indicator of metabolic activity, using the luciferase reaction. Luciferase catalyzes the oxidation of beetle Luciferin to oxyluciferin and light in the presence of ATP. The luminescent signal is proportional to amount of ATP present.
Using the CellTiter-Glo luminescent cell viability assay, the amount of cellular ATP was measured in the lymphoblastoid cell line with complete culture medium following compound treatment for 24 hours. The assay was performed in opaque white Kalypsys 1536-well plates. In the screen, tetraoctylammonium bromide was used as positive control. Library compounds were measured for their ability to cause acute toxicity in the cell line, as reflected by a decrease in intracellular ATP levels, in a concentration-dependent manner. […] AC50 values were determined from concentration-response data modeled with the standard Hill equation.
qHTS protocol for CellTiter Glo lymphoblastoid cellular assay
[Step] [Parameter] [Value] [Description]
1. Reagent; 5 uL; 2500 lymphoblastoid cells/well
2. Time; 5 hr; 37 C incubation
4. Controls; 23 nL; Tetraoctylammonium bromide 6.4pM to 92 uM
5. Time; 24 hr; 37 C incubation
6. Reagent; 5 uL; CellTiter Glo reagent
7. Time; 30 min; Room Temperature
8. Detection; Luminescence; Viewlux plate reader
Keywords: cell viability, cytotoxicity, lymphoblastoid cell line, luminescence, NTPHTS, NTPHTS_NCGC, NIEHS, DSSTox, MLSMR, MLSCN, NIH Roadmap, qHTS, NCGC
Potency means the concentration at half of the fitted maximal effect.

Row | SMILES | Potency
1 | O=[N+]([O-])c1c2ccccc2cc2ccccc12 | inactive
2 | Nc1ccc(Cl)cc1 | inactive
3 | Nc1ccc([N+](=O)[O-])cc1 | inactive
4 | C1CCC(NC2CCCCC2)CC1 | inactive
5 | OCCCBr | inactive
6 | COC(C)(C)CCCC(C)C/C=C/C(C)=C/C(=O)OC(C)C (centres undefined) | inactive
7 | CN(C)[C@@H]1C(=O)C(C(N)=O)=C(O)[C@@]2(O)C(=O)C3=C(O)c4c(O)cccc4[C@@](C)(O)[C@H]3[C@H](O)[C@@H]12 | inactive
8 | CC(=O)[O][Hg][c]1ccccc1 | 501 nM (active)
9 | O=[N+]([O-])c1c(Cl)c(Cl)cc(Cl)c1Cl | inactive
10 | O=S(=O)(c1ccc(Cl)cc1)c1ccc(Cl)cc1 | inactive
11 | CN(C)NC(=O)CCC(=O)O | inactive
12 | O=[N+]([O-])c1cc([N+](=O)[O-])c2ccccc2c1 | inactive
13 | COc1ccc(C(c2ccc(OC)cc2)C(Cl)(Cl)Cl)cc1 | inactive
14 | CCCCOC(=O)c1ccccc1C(=O)OCc1ccccc1 | inactive
15 | CCCCC(CC)COC(=O)c1ccccc1C(=O)OCC(CC)CCCC (centres undefined) | inactive
16 | c1cc2ccc3cccc4ccc(c1)c2c34 | inactive
17 | C=CC(=O)NCNC(=O)C=C | inactive
18 | CCCCCCCCc1ccc(O)cc1 | inactive
19 | Cc1cc(O)ccc1Cl | inactive
20 | CCOP(=O)(NC(C)C)Oc1ccc(SC)c(C)c1 (centres undefined) | inactive
21 | O=C(O)C(Cl)Cl | inactive
22 | Nc1ccc(Sc2ccc(N)cc2)cc1 | inactive
23 | CCOCCOC(C)=O | inactive
24 | O=C(O)COc1ccccc1 | inactive
